JMJD2A Tudor inh: blocks the human JMJD2A Tudor domain. O75164. AID 504339. Potency, µM (top dose mostly 114 µM), without a hit: at the top dose activity change, negative = inhibition, hits mostly inhibitors. AlphaScreen JMJD2A-Tudor / H3K4me3 peptide binding. actives 4.4% (n = 390,000); further: potency means the concentration at half of the fitted maximal effect; on the % scale 0 is the no-effect control and ±100 the full control effect; nearly all actives have a fitted effect of over 50% in size
G9a block: G9a (human) methyltransferase inhibition | Potency, µM (titrated, usually from 102 µM), for the others: at the highest dose activity, negative = inhibition, actives largely listed as inhibitors | actives 8.8% (n = 350,000) | AID 504332 | G9a H3K9 monomethylation, AlphaScreen, 2 h; further: potency means the concentration at half of the fitted maximal effect; on the % scale 0 is the no-effect control and ±100 the full control effect; nearly all actives have a fitted effect of over 75% in size
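Compounds were preincubated with 20 nM G9a for 15 min, after which biotinylated H3K9 peptide (500 nM) and SAM (20 uM) started a 2 h room-temperature reaction. Monomethylated product was quantified by antibody-based AlphaScreen chemiluminescence.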
HP1b binding inh: inhibitors of HP1-beta chromodomain binding to methylated histone tails; P83916; AlphaScreen HP1-beta / biotin-H3K9me3 peptide binding; Potency, µM (series often up to 114 µM), inactives show at the top dose activity change, negative = inhibition, hits mostly inhibitors; actives 0.56% (n = 390,000); AID 540317; further: potency means the concentration at half of the fitted maximal effect; nearly all actives have a fitted effect of over 70% in size
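Compound inhibition of the preformed complex between 50 nM HP1-beta and 50 nM biotinylated H3K9me3 peptide was read by AlphaScreen. Buffer was PBS pH 7.4 with 0.01% Tween-20. Incubations ran 30 min at room temperature, with 10 ug/mL donor/acceptor beads.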
BAZ2B block: BAZ2B (human) inhibition; Q9UIF8; AlphaScreen BAZ2B-H3K14Ac peptide displacement; Potency, µM (doses to about 114 µM), for the others: at the highest dose activity change, negative = inhibition, most hits filed as inhibitors; actives 4.4% (n = 360,000); AID 504333; further: potency means the concentration at half of the fitted maximal effect; on the % scale 0 is the no-effect control and ±100 the full control effect; nearly all actives have a fitted effect of over 60% in size
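Complex of BAZ2B and biotin-H3K14Ac (50 nM apiece) forms over 30 min at RT, then faces library compounds up to 110 uM for another 30 min; AlphaScreen beads added, 20 min dark incubation, luminescence read.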
Six1-Eya2 inh: Six1/Eya2 interaction inhibition | actives 0.56% (n = 360,000) | activity change, % (test concentration not listed) | AlphaScreen GST-Six1/His-Eya2 binding, biochemical; stronger effect = lower value; in the data active means activity change below about -65%; inconclusive means mostly about -30% to -63%; further: on the % scale 0 is the no-effect control and ±100 the full control effect
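AlphaScreen luminescence read after one hour at 37 °C in darkness. Pin-transferred compounds met GST-Six1 and His-Eya2 protein (5X stock 250 nM/500 nM) plus glutathione donor and Ni-chelate acceptor beads (5X, 50 ug/mL).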
CtBP-E1A inh: inhibitors of CtBP/E1A interaction | AlphaScreen GST-E1A/His-CtBP binding, 1536-well; stronger effect = lower value | activity change, % (concentration not given with the values) | actives 0.49% (n = 340,000); in the data active means activity change below about -65%; inconclusive means mostly about -30% to -63%; further: on the % scale 0 is the no-effect control and ±100 the full control effect
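AlphaScreen with 125 nM GST-E1A and 125 nM His-CtBP (5X stocks) in Tris pH 8.0, 300 mM NaCl, BSA, Tween 20, TCEP. Compounds preincubated 2 h at 37 deg C, then glutathione donor/nickel acceptor beads added for 1 h at 37 deg C in dark.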
* = called active by the depositor; ? = inconclusive; / = no result given; ! = not active in a repeat; [ ] = dose if it differs, or a comment. Hits are enriched below; roughly 10% of the tested compounds scored in any of these assays. Unless noted, the call rests on the fitted dose curve; in most records, active means well fitted inhibition curve with a large enough effect; inconclusive means small, poorly fitted or top-dose-only effect; inactive means no such curve, though single readings can be large or run the other way.

SMILES	JMJD2A Tudor inh	G9a block	HP1b binding inh	BAZ2B block	Six1-Eya2 inh	CtBP-E1A inh
COc1ccc(/C=C/C(=O)Nc2ccc(C)cc2)cc1	-15%	?	23%	0%	/	/
CCC(=O)Nc1ccc(C(=O)OCc2ccccc2Cl)cc1	7%	24%[59 µM]	61%	3%	0	-7
Cc1ccccc1C(=O)NNC(=S)NC(=O)COc1ccccc1	4.5µM*	0.56µM*	?	?	2	5
Oc1c(Cl)cccc1Cc1cc(Cl)cc(Cl)c1O	?	/	?	/	-28	?
COc1cc(C=C2C(=O)NC(=O)NC2=O)ccc1OS(=O)(=O)c1ccccc1[N+](=O)[O-]	32µM*	10µM*	?	50µM*	-6	2
O=C(O)CCn1cc(C=C2C(=O)NC(=S)NC2=O)c(-c2ccccc2)n1	13µM*	/	-17%	79µM*	3	3
O=C(c1cc2ccccn2n1)N1CCN(Cc2ccccc2)CC1	-1%	?	43%	1%	7	-1
C[N+]1(C)C2CC[C@H]1CC(OC(=O)C(CO)c1ccccc1)C2 (some centres not stated)	-4%	1%[59 µM]	40%	-4%	5	0
CNc1cc(Cl)c2nonc2c1[N+](=O)[O-]	-23%	25µM*	-14%	-31%	-28	-18
CCC(C(N)=O)N1CCCC1=O (configuration not stated)	/	27%[59 µM]	/	/	/	/
COC(=O)c1ccc(Cl)c(NC(=O)CN2CCN(Cc3ccccc3)CC2)c1	-9%	11µM*	27%	4%	0	2
Cc1cc(-c2nc3ncccc3o2)ccc1NC(=O)c1ccccc1Br	4%	-1%[59 µM]	48%	6%	/	/
NCC(CC(=O)O)c1ccc(Cl)s1 (configuration not stated)	/	37%[59 µM]	/	/	/	/
Cn1c(SCC(=O)N2CCOCC2)nnc1-c1cccc(NC(=O)c2ccccc2)c1	89µM*	10µM*	14%	/	-6	4
CCc1ccc(N2C(=O)NC(=O)/C(=C/c3ccsc3)C2=O)cc1	/	40µM*	/	2%	/	/
S=c1[nH]nc(-c2ccccc2)n1C1C=CCCC1 (configuration not stated)	3.2µM*	?	5%	-3%	5	-9
Nc1ccnn1C1CCNCC1	-17%	22µM*	?	3%	1	12
CCOc1ccc(Nc2c(S(=O)(=O)c3ccc(C)cc3)cnc3ccc(F)cc23)cc1	-31%	10µM*	5%	-37%	/	/
Cc1cccc(N2C(=O)NC(=O)/C(=C\c3cccn3-c3ccc(Cl)cc3)C2=O)c1	-10%	24%[0.501 µM]	28%	4%	-27	-8
COc1ccc(OCC(=O)N2CCN(CCc3ccncc3)CC2)cc1	-5%	-11%[59 µM]	42%	-16%	/	/
CC(C)(C)NC(=O)N1c2ccccc2Sc2ccccc21	-4%	7%	53%	3%	3	-1
Oc1ccc(Br)cc1CN1CCN(c2ccccc2)CC1	-18%	-20%[12.7 µM]	40%	-6%	-6	-3
O=C1CC2OCC=C3CN4CC[C@@]56c7ccccc7N1C5C2C3CC46 (some centres not stated)	/	-32%[2.33 µM]	/	/	/	/
Brc1cccc(CNCCc2ccc3c(c2)OCO3)c1	22µM*	/	-34%	56µM*	1	/
C(=NC1CCCCC1)c1c[nH]c2ccccc12	?	/	18%	/	-1	0
COc1cccc(CNCCc2c[nH]c3ccccc23)c1OC	3%	?	28%	-16%	2	-2
CCOc1cc(C=C2C(=O)NC(=O)NC2=O)ccc1OCC(=O)N1CCOCC1	-8%	8.9µM*	53%	-5%	3	20

High-throughput results: PubChem BioAssay, National Center for Advancing Translational Sciences (NCATS)
